In the antibiotic and cytotoxicity screens of Wong et al. (2023):
The whole screen tested about 39,000 compounds, of which about 3,300 (8.5%) were called active. The sample holds actives, similar compounds and a random draw of the others, so the mix is not that of the screen.

Tested on: HepG2
Assay: cytotoxicity call (relative viability < 0.9)
Conditions: 10 µM

Compound | cytotoxicity call
Cc1cc(C(=O)Nc2cccc3c2O[C@@H](CN(C)C(=O)NC(C)C)[C@H](C)CN([C@H](C)CO)C3=O)n(C)n1 | inactive
C[C@@H]1CN([C@@H](C)CO)C(=O)c2c(c3ccccc3n2C)-c2ccccc2CO[C@@H]1CN(C)Cc1cccc(C(=O)O)c1 | inactive
O[C@@H]1[C@@H](O)[C@H](OC/C=C/c2ccccc2)O[C@H](CO[C@@H]2OC[C@@H](O)[C@@H](O)[C@@H]2O)[C@H]1O | inactive
C[C@@H]1CCCCO[C@@H](CN(C)C(=O)C2CCCCC2)[C@H](C)CN([C@@H](C)CO)C(=O)c2cc(NC(=O)c3ccncc3)ccc2O1 | inactive
C[C@H]1CN([C@@H](C)CO)C(=O)Cc2cc(NC(=O)Nc3ccc(C(F)(F)F)cc3)ccc2O[C@@H]1CN(C)S(=O)(=O)c1ccc(Cl)cc1 | active
C[C@H]1CN([C@@H](C)CO)C(=O)c2cc(NC(=O)c3ccncc3)ccc2O[C@H]1CN(C)Cc1ccc(C(=O)O)cc1 | inactive
C[C@@H]1CN([C@H](C)CO)C(=O)c2cc(NC(=O)Nc3ccc(F)cc3)ccc2O[C@@H](C)CCCCO[C@H]1CN(C)C(=O)NC1CCCCC1 | inactive
O=C(N[C@H](c1ccc(F)cc1)c1ccc2ccccc2n1)C1CCN(Cc2ccc(Oc3ccccc3)cc2)CC1 | active
C[C@H](CO)N1C[C@H](C)[C@H](CN(C)CC2CCCCC2)Oc2c(NC(=O)Nc3ccc(C(F)(F)F)cc3)cccc2C1=O | inactive
C[C@@H]1CN([C@H](C)CO)C(=O)c2cccc(NC(=O)c3cnccn3)c2O[C@H]1CN(C)S(C)(=O)=O | inactive
C[C@@H]1CN([C@H](C)CO)C(=O)c2cc(NC(=O)CCCN(C)C)ccc2O[C@@H]1CN(C)Cc1ccccc1 | inactive
COc1ccc(S(=O)(=O)Nc2cccc3c2O[C@H](CN(C)S(C)(=O)=O)[C@H](C)CN([C@H](C)CO)C3=O)cc1 | inactive
C[C@@H]1CN([C@H](C)CO)C(=O)c2cc(NC(=O)Nc3cccc4ccccc34)ccc2O[C@@H]1CN(C)Cc1ccc(C(=O)Nc2ccccc2N)cc1 | active
COc1ccccc1CNC(=O)C[C@@H]1CC[C@H]2[C@@H](COC[C@@H](O)CN2C(=O)Nc2ccc(F)cc2)O1 | inactive
COc1ccc([Si](C)(C)[C@H]2[C@H](CC(=O)N(CCO)Cc3ccccc3)O[C@@]3(C(=O)N(Cc4cccc(N5CCC5=O)c4)c4ccccc43)[C@@H]2C)cc1 | inactive
C[C@H](CO)N1C[C@H](C)[C@@H](CN(C)Cc2ccncc2)Oc2ccc(NC(=O)Nc3ccc(C(F)(F)F)cc3)cc2CC1=O | active
COc1ccc(S(=O)(=O)N(C)C[C@H]2Oc3ccc(NC(=O)Cn4cnnn4)cc3C(=O)N([C@@H](C)CO)C[C@H]2C)cc1 | inactive
CN1CCN(C(=O)[C@H]2[C@H](CO)[C@H]3Cn4c(cccc4=O)[C@@H]2N3S(=O)(=O)c2ccccc2F)CC1 | inactive
COc1ccc(S(=O)(=O)Nc2ccc3c(c2)CC(=O)N([C@@H](C)CO)C[C@@H](C)[C@H](CN(C)C)O3)cc1 | inactive
COC(=O)CCc1ccc(OC)cc1O | inactive

Compound | cytotoxicity call
C[C@@H]1CCCCO[C@@H](CN(C)Cc2ccccc2)[C@H](C)CN([C@@H](C)CO)C(=O)c2cc(NC(=O)NC3CCCCC3)ccc2O1 | inactive
Cc1ccc(S(=O)(=O)Nc2ccc3c(c2)C(=O)N([C@@H](C)CO)C[C@H](C)[C@H](CN(C)CC2CCCCC2)OCCCC[C@@H](C)O3)cc1 | inactive
C[C@H](CO)N1C[C@H](C)[C@H](CN(C)Cc2ccc(-c3ccccc3)cc2)Oc2ccc(NS(=O)(=O)c3ccc(Cl)cc3)cc2CC1=O | inactive
CCN(CC)CCNc1ccc(COc2cccc(/C=C(C)/C=C/C(=O)NO)c2)c2sc3ccccc3c(=O)c12 | inactive
COc1ccc(-c2cnc3c(c2)C(=O)N([C@H](C)CO)C[C@H](C)[C@H](CN(C)C(=O)C2CCOCC2)O3)cc1 | inactive
C[C@@H]1CN([C@H](C)CO)C(=O)c2cc(NC(=O)Nc3ccc(C(F)(F)F)cc3)ccc2O[C@H]1CN(C)Cc1ccc(-c2ccccc2)cc1 | active
CCc1nc2c(C)cc(N3CCN(CC(=O)N4CC(O)C4)CC3)cn2c1N(C)c1nc(-c2ccc(F)cc2)c(C#N)s1 | active
O=c1[nH]c2ccccc2c2ccccc12 | inactive
C[C@H](CO)N1C[C@H](C)[C@H](CN(C)Cc2ccc(Cl)c(Cl)c2)OCCCC[C@H](C)Oc2ccc(NC(=O)Nc3ccccc3)cc2C1=O | inactive
Cc1ccnc([C@@H](N)C2CC2)c1 | inactive
CCC(C)C1OC2(CCC1C)CC1CC(CC=C(C)C(OC3CC(OC)C(OC4CC(OC)C(O)C(C)O4)C(C)O3)C(C)C=CC=C3COC4C(O)C(C)=CC(C(=O)O1)C34O)O2 (configuration not stated) | active
COc1ccc(S(=O)(=O)Nc2ccc3c(c2)C(=O)N([C@H](C)CO)C[C@H](C)[C@H](CN(C)Cc2ccc(Cl)c(Cl)c2)OCCCC[C@@H](C)O3)cc1 | active
N=C(N)SCCN | inactive
C[C@H](CO)N1C[C@H](C)[C@H](CN(C)Cc2ccc(Oc3ccccc3)cc2)Oc2ccc(NC(=O)Nc3ccc(C(F)(F)F)cc3)cc2CC1=O | active
CCO[C@H]1OC(C(=O)N2CCN(Cc3ccccc3)CC2)=C[C@@H](c2cn(C(C)=O)c3ccccc23)[C@@H]1CCCOC(=O)NCCCCCC(=O)NO | inactive
COc1ccc2cc(-c3cc(-c4cc(Cl)cc(Cl)c4)nn3[C@@H](C)c3ccc(C(=O)NCCC(=O)O)cc3)ccc2c1 | inactive
C[C@H]1CN([C@@H](C)CO)C(=O)Cc2cc(NC(=O)Nc3ccc(C(F)(F)F)cc3)ccc2O[C@@H]1CN(C)Cc1ccccc1 | inactive
C[C@@H]1CCCCO[C@H](CN(C)C(=O)Nc2cccc3ccccc23)[C@H](C)CN([C@@H](C)CO)C(=O)c2cc(NS(=O)(=O)c3cn(C)cn3)ccc2O1 | inactive
C[C@H](CO)N1C[C@H](C)[C@@H](CN(C)CC2CCCCC2)OCCCC[C@H](C)Oc2ccc(NC(=O)Nc3cccc4ccccc34)cc2C1=O | active
COc1ccc(S(=O)(=O)Nc2ccc3c(c2)C(=O)N([C@@H](C)CO)C[C@H](C)[C@H](CN(C)Cc2ccc(-c4ccccc4)cc2)O3)cc1 | inactive
